In the supplement of paper PMC12494721:
Where a name gives a salt, the structure may show the parent alone.

Key:
Settings in all cases: incubation time: 27 h, anaerobic, 37 °C;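 for the amine columns active = adjusted P below 0.05 in both replicates with a change the same way and a mean fold change under 0.8 or over 1.25; inactive = the rest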
[1] = system: Clostridium sporogenes DSM 1664; assay: growth (OD595) fold change vs plate DMSO controls (fold change (ratio)); higher = more growth
Method in brief: (§1)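 Absorbance at 595 nm was read after shaking the anaerobic mGAM cultures, which had grown in 96-well plates for 27 h at 37 °C. After blank subtraction and background correction against 20 µM compound solutions in water, a calibration factor of 5 gave OD values. Growth is the fold change against the median of the plate's DMSO controls. Values are the mean of 2 biological replicates, with fold changes above 1.5 set to NA.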

[2] = system: Escherichia coli IAI1; assay: as above
Method in brief: as §1

[3] = system: Klebsiella aerogenes DSM 30053; assay: as above
Method in brief: as §1

[4] = system: Ruminococcus gnavus DSM 108212; assay: as above
Method in brief: as §1

[5] = system: Klebsiella aerogenes DSM 30053; assay: fold change of Histamine concentration vs plate DMSO controls (fold change (ratio)); higher = more amine produced, active = hit call of the paper (significant change in both replicates, either direction)
Method in brief: (§2)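 Using LC–triple-quadrupole MS with dynamic MRM, amines were quantified against external calibration curves and corrected for drift within each batch. Samples were whole anaerobic mGAM cultures of four gut strains, grown 27 h at 37 °C from OD 0.1 before 1:1 dilution, extracted with cold acetonitrile/methanol containing 0.1% formic acid and centrifuged. Compounds were present at 20 µM final (sweeteners at 50 µM final). The numbers are fold changes versus plate DMSO controls, each the mean of 2 biological replicates.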

[6] = system: Clostridium sporogenes DSM 1664; assay: fold change of Tryptamine concentration vs plate DMSO controls (fold change (ratio)); higher = more amine produced, active = hit call of the paper (significant change in both replicates, either direction)
Method in brief: as §2

[7] = system: Ruminococcus gnavus DSM 108212; assay: as above
Method in brief: as §2

[8] = system: Escherichia coli IAI1; assay: fold change of Putrescine concentration vs plate DMSO controls (fold change (ratio)); higher = more amine produced, active = hit call of the paper (significant change in both replicates, either direction)
Method in brief: as §2

[9] = system: Klebsiella aerogenes DSM 30053; assay: as above
Method in brief: as §2

[10] = system: Escherichia coli IAI1; assay: fold change of Cadaverine concentration vs plate DMSO controls (fold change (ratio)); higher = more amine produced, active = hit call of the paper (significant change in both replicates, either direction)
Method in brief: as §2

[11] = system: Klebsiella aerogenes DSM 30053; assay: as above
Method in brief: as §2

[12] = system: Ruminococcus gnavus DSM 108212; assay: fold change of 2-Phenylethylamine concentration vs plate DMSO controls (fold change (ratio)); higher = more amine produced, active = hit call of the paper (significant change in both replicates, either direction)
Method in brief: as §2

SMILES | growth [1] | growth [2] | growth [3] | growth [4] | fold change of Histamine concentration [5] | fold change of Tryptamine concentration [6] | fold change of Tryptamine concentration [7] | fold change of Putrescine concentration [8] | fold change of Putrescine concentration [9] | fold change of Cadaverine concentration [10] | fold change of Cadaverine concentration [11] | fold change of 2-Phenylethylamine concentration [12]
COc1ccccc1N1CCN(CCCNc2cc(=O)n(C)c(=O)n2C)CC1 [Urapidil hydrochloride] (20 µM) | 0.984 | 0.934 | 1 | 0.999 | 0.993 (inactive) | 1.04 (inactive) | 0.977 (inactive) | 0.978 (inactive) | 1.01 (inactive) | 1.03 (inactive) | 1 (inactive) | 0.971 (inactive)
OC[C@@H](O)[C@H](O)[C@@H](O)CO [Xylitol] (50 µM) | 1 | 1.05 | 1.11 | 1.12 | 1.08 (inactive) | 1.06 (inactive) | 1.06 (inactive) | 1.03 (inactive) | 1.19 (inactive) | 0.916 (inactive) | 1.02 (inactive) | 1.08 (inactive)
NS(=O)(=O)c1cc2c(cc1C(F)(F)F)NC(Cc1ccccc1)NS2(=O)=O (stereo not drawn) [Bendroflumethiazide] (20 µM) | 0.897 | 1.01 | 1.06 | 1.05 | 0.915 (inactive) | 0.993 (inactive) | 0.993 (inactive) | 0.977 (inactive) | 0.971 (inactive) | 0.959 (inactive) | 1 (inactive) | 0.957 (inactive)
O=C(Nc1ccc([N+](=O)[O-])cc1Cl)c1cc(Cl)ccc1O [Niclosamide] (20 µM) | 0.924 | 1.12 | 1.1 | 0.78 | 0.97 (inactive) | 1.02 (inactive) | 0.887 (inactive) | 1.22 (inactive) | 1.03 (inactive) | 1.31 (active) | 0.992 (inactive) | 0.934 (inactive)
CCN(CC)C(=O)c1cccnc1 [Nikethamide] (20 µM) | 1.07 | 1.01 | 0.998 | 1.13 | 1.02 (inactive) | 1.05 (inactive) | 1.05 (inactive) | 1.06 (inactive) | 1 (inactive) | 1.08 (inactive) | 0.993 (inactive) | 1.08 (inactive)
COc1cc2nc(N3CCN(C(=O)C4COc5ccccc5O4)CC3)nc(N)c2cc1OC (stereo not drawn) [Doxazosin mesylate] (20 µM) | 0.926 | 0.974 | 0.995 | 1.13 | 1.01 (inactive) | 1.1 (inactive) | 0.943 (inactive) | 1.02 (inactive) | 1 (inactive) | 0.983 (inactive) | 0.991 (inactive) | 0.932 (inactive)
CC/C(=C(/CC)c1ccc(O)cc1)c1ccc(O)cc1 [Diethylstilbestrol] (20 µM) | 0.583 | 0.984 | 1 | 0.991 | 1.03 (inactive) | 0.432 (active) | 0.88 (inactive) | 1 (inactive) | 1.01 (inactive) | 1.02 (inactive) | 0.993 (inactive) | 0.865 (inactive)
CO[C@H]1/C=C/O[C@@]2(C)Oc3c(C)c(O)c4c(O)c(c(/C=N/N5CCN(C)CC5)c(O)c4c3C2=O)NC(=O)/C(C)=C\C=C\[C@H](C)[C@H](O)[C@@H](C)[C@@H](O)[C@@H](C)[C@H](OC(C)=O)[C@@H]1C [Rifampicin] (20 µM) | 0.000637 | 0.224 | 0.627 | 0.187 | 0.732 (inactive) | 0.0227 (active) | 0.145 (active) | 0.718 (active) | 0.768 (inactive) | 1.14 (inactive) | 1.06 (inactive) | 0.131 (active)
COc1ccc(C(=O)c2ccccc2O)c(O)c1 [Dioxybenzone] (20 µM) | 0.846 | 0.791 | 0.972 | 0.955 | 0.962 (inactive) | 1 (inactive) | 0.977 (inactive) | 0.86 (inactive) | 0.985 (inactive) | 1.07 (inactive) | 0.996 (inactive) | 0.937 (inactive)
CO[C@H]1/C=C/O[C@@]2(C)Oc3c(C)c(O)c4c(O)c(c(/C=N/N5CCN(C6CCCC6)CC5)c(O)c4c3C2=O)NC(=O)/C(C)=C\C=C\[C@H](C)[C@H](O)[C@@H](C)[C@@H](O)[C@@H](C)[C@H](OC(C)=O)[C@@H]1C [Rifapentine] (20 µM) | 0.0116 | 0.42 | 0.784 | 0.198 | 0.572 (active) | 0.0208 (active) | 0.145 (active) | 0.829 (inactive) | 0.583 (active) | 1.92 (active) | 1.06 (inactive) | 0.128 (active)
Cc1ccc(/C(=C\CN2CCCC2)c2ccccn2)cc1 [Triprolidine hydrochloride] (20 µM) | 1.08 | 1.01 | 0.998 | 1.1 | 1.05 (inactive) | 1.02 (inactive) | 1.01 (inactive) | 1.09 (inactive) | 1.02 (inactive) | 0.797 (inactive) | 0.987 (inactive) | 0.986 (inactive)
CC(=O)Oc1ccccc1C(=O)Oc1ccccc1C(=O)O [Acetylsalicylsalicylic acid] (20 µM) | 1.05 | 1 | 0.995 | 0.881 | 1.02 (inactive) | 1.01 (inactive) | 1.06 (inactive) | 1.01 (inactive) | 0.998 (inactive) | 0.983 (inactive) | 1.01 (inactive) | 1.11 (inactive)
COc1ccc2cc(CCC(C)=O)ccc2c1 [Nabumetone] (20 µM) | 1 | 0.792 | 1.01 | 0.995 | 0.912 (inactive) | 0.926 (inactive) | 0.944 (inactive) | 0.871 (inactive) | 0.974 (inactive) | 1.09 (inactive) | 1.01 (inactive) | 0.946 (inactive)
CC1=C(CC(=O)O)c2cc(F)ccc2/C1=C\c1ccc([S+](C)[O-])cc1 (stereo not drawn) [Sulindac] (20 µM) | 1.15 | 1.08 | 1.02 | 1.3 | 0.931 (inactive) | 1.04 (inactive) | 1.03 (inactive) | 1.02 (inactive) | 0.951 (inactive) | 0.995 (inactive) | 1.02 (inactive) | 1 (inactive)
COc1cc(-c2ccc(=O)[nH]n2)ccc1OC(F)F [Zardaverine] (20 µM) | 1.12 | 0.946 | 1.09 | 0.984 | 0.932 (inactive) | 0.971 (inactive) | 0.994 (inactive) | 0.953 (inactive) | 0.987 (inactive) | 1.01 (inactive) | 0.997 (inactive) | 0.952 (inactive)
Nc1ccc(/N=N/c2ccccc2)c(N)n1 [Phenazopyridine hydrochloride] (20 µM) | 1.12 | 0.985 | 0.982 | 1.06 | 0.998 (inactive) | 0.991 (inactive) | 1.02 (inactive) | 0.969 (inactive) | 0.986 (inactive) | 1.02 (inactive) | 0.994 (inactive) | 0.969 (inactive)
CC(=O)Oc1cc(C(F)(F)F)ccc1C(=O)O [Triflusal] (20 µM) | 1.01 | 0.971 | 0.952 | 0.878 | 1 (inactive) | 1.03 (inactive) | 1.01 (inactive) | 1.04 (inactive) | 0.97 (inactive) | 0.988 (inactive) | 0.992 (inactive) | 1.02 (inactive)
Nc1nc(F)nc2c1ncn2[C@@H]1O[C@H](CO)[C@@H](O)[C@@H]1O [Fludarabine] (20 µM) | 0.775 | 0.524 | 0.982 | 0.936 | 0.976 (inactive) | 1.04 (inactive) | 0.796 (active) | 0.546 (inactive) | 0.965 (inactive) | 0.91 (inactive) | 1.02 (inactive) | 0.838 (inactive)
CC(=O)OCC(=O)[C@@]12OC3(CCCC3)O[C@@H]1C[C@H]1[C@@H]3CCC4=CC(=O)C=C[C@]4(C)[C@@]3(F)[C@@H](O)C[C@@]12C [Amcinonide] (20 µM) | 1.12 | 1.02 | 1.02 | 1.19 | 1.04 (inactive) | 0.964 (inactive) | 1.05 (inactive) | 1.02 (inactive) | 0.999 (inactive) | 1.04 (inactive) | 0.997 (inactive) | 1.07 (inactive)
CCn1cc(C(=O)O)c(=O)c2cnc(N3CCCC3)nc21 [Piromidic acid] (20 µM) | 1.09 | 1.01 | 1 | 0.973 | 0.944 (inactive) | 1.02 (inactive) | 1.06 (inactive) | 0.913 (inactive) | 1.02 (inactive) | 1.06 (inactive) | 0.999 (inactive) | 1.09 (inactive)
OC(CCN1CCCC1)(c1ccccc1)C1CCCCC1 (stereo not drawn) [Procyclidine hydrochloride] (20 µM) | 0.903 | 1.05 | 1.02 | 0.966 | 0.947 (inactive) | 0.959 (inactive) | 0.894 (inactive) | 1.13 (inactive) | 1.08 (inactive) | 0.831 (inactive) | 1.04 (inactive) | 0.912 (inactive)
N#CC(c1ccc(Cl)cc1)c1c(Cl)cc(-n2ncc(=O)[nH]c2=O)cc1Cl (stereo not drawn) [Diclazuril] (20 µM) | 0.806 | 0.993 | 1.08 | 0.961 | 0.913 (inactive) | 0.791 (inactive) | 0.778 (active) | 0.911 (inactive) | 0.967 (inactive) | 0.99 (inactive) | 1.03 (inactive) | 0.81 (inactive)
C[C@@H]1O[C@@H](O[C@H]2[C@H](Oc3cc(O)c(C(=O)CCc4ccc(O)cc4)c(O)c3)O[C@H](CO)[C@@H](O)[C@@H]2O)[C@H](O)[C@H](O)[C@H]1O [Naringin Dihydrochalcone] (50 µM) | 1.1 | 0.965 | 1.05 | 1.2 | 0.958 (inactive) | 0.968 (inactive) | 1 (inactive) | 0.983 (inactive) | 0.996 (inactive) | 1.13 (inactive) | 1.01 (inactive) | 0.966 (inactive)
C[C@]12C[C@H](O)[C@H]3[C@@H](CCC4=CC(=O)CC[C@@]43C)[C@@H]1CC[C@@H]2C(=O)CO [Corticosterone] (20 µM) | 0.994 | 1.05 | 1.07 | 1.11 | 0.992 (inactive) | 0.971 (inactive) | 0.998 (inactive) | 1.05 (inactive) | 0.99 (inactive) | 1.01 (inactive) | 1 (inactive) | 1.04 (inactive)
